High-throughput results as filed in PubChem BioAssay.
ELG1 genotoxic – inducers of genotoxicity in HEK293T ELG1-luciferase cells | 330,000 tested, 1.3% active | Potency, µM (doses to about 46 µM), inactives show at the highest dose activity change, positive = activation, hits mostly activators | HEK293T ELG1-luciferase reporter, luminescence, 16 h; further: % of control where 0% means no effect; nearly all actives have a fitted effect of over 60% in size
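Cells (2,000/well) expressing the ELG1-luciferase fusion are dosed by pin tool and kept 16 hr at 37 °C, 5% CO2. Signal comes from ONE-Glo luciferase reagent after 30 min at room temperature.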
SMN2 splice up – SMN2 splice variant enhancement. HEK293 SMN2-luciferase splicing reporter, luminescence, 30-36 h. Potency, µM (highest dose often 46.1 µM), for inactives: at the highest dose activity change, positive = activation, hits mostly activators. 210,000 tested, 2.8% active; further: % of control where 0% means no effect; nearly all actives have a fitted effect of over 55% in size
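qHTS luciferase splicing reporter: luminescence rises when SMN2 exon 7 is included in transfected HEK293 cells. Compound exposure lasted 30-36 h at 37C, with 4.5 mM final sodium butyrate as control, followed by a ONE-Glo read.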
ELG1 repair inh – ELG1-dependent DNA repair inhibition. HEK293T ELG1-luciferase reporter, luminescence, 16 h; DNA damage induced by 5-fluorouridine. Potency, µM (top dose mostly 46.1 µM), for the others: top-dose activity change, negative = inhibition, hits mostly inhibitors. 330,000 tested, 2.3% active; further: on the % scale 0 is the no-effect control and ±100 the full control effect; nearly all actives have a fitted effect of over 55% in size
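DMSO vehicle served as the neutral condition. Each well held 2,000 cells given 5-fluorouridine plus compound; after 16 hr at 37 °C/5% CO2, ONE-Glo was added and luciferase measured 30 min later.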
NPC1 prom act – activates the NPC1 promoter | Huh7 NPC1 promoter luciferase reporter, 24 h | Potency, µM (titrated, usually from 9.22 µM), for the others: at the top dose activation, hits mostly activators | 320,000 tested, 2.4% active; further: % of control where 0% means no effect; nearly all actives have a fitted effect of over 60% in size
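Luminescence from an NPC1 promoter-driven luciferase reporter in stably transfected Huh7 cells was measured after 24 h compound treatment at 37 °C, followed by 10 min ambient incubation with luciferase detection reagent.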
Rab9 prom act – activates the Rab9 promoter; AID 485297; Huh7 Rab9 promoter-luciferase reporter, luminescence, 24 h; Potency, µM (highest dose often 9.22 µM), for the others: top-dose activation, negative = inhibition, usual class: activators; 320,000 tested, 2.8% active; further: % of control where 0% means no effect; nearly all actives have a fitted effect of over 60% in size
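Rab9 promoter-driven luciferase in stably transfected Huh7 cells; 1500 cells/well rested 2 h, exposed to compound in DMSO for 24 h at 37 °C, 5% CO2. Luminescence read 10 min after adding luciferase reagent at ambient temperature.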
FLuc modulator – firefly luciferase modulation, counter-screen for miR-21 project | P08659 | purified FLuc, Km substrates, luminescence inhibition | Potency, µM (series often up to 57.5 µM), for the others: top-dose activity change, negative = inhibition, actives largely listed as inhibitors | 360,000 tested, 6.9% active | AID 588342;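 further: plate controls were vehicle for no effect and reference inhibitor for full effect; nearly all actives have a fitted effect of over 55% in size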
Target sequence (P08659 whole entry, looked up): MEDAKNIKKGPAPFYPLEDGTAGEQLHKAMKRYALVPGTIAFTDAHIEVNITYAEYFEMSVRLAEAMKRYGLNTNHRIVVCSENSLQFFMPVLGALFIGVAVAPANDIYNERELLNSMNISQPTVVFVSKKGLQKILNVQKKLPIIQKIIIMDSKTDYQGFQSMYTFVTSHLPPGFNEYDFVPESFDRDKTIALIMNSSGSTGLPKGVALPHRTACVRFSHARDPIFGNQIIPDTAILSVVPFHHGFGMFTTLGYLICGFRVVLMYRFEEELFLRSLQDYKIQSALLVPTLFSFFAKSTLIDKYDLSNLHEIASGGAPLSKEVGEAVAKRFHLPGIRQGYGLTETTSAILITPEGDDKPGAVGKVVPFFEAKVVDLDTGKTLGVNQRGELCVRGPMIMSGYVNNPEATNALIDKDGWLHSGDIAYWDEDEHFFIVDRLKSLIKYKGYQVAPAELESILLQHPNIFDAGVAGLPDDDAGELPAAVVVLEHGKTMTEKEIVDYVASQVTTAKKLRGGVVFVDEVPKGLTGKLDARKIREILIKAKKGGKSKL
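Purified P. pyralis luciferase (10nM final) with 10uM D-luciferin and 10uM ATP (Km levels) in 50mM Tris acetate pH 7.5, 10mM Mg acetate, 0.01% Tween-20, 0.05% BSA; qHTS 6-point titration, ~60 µM downward; luminescence read.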
Numbers without * were called inactive; ? = inconclusive; · = no result shown; [ ] = dose if it differs, or a comment. An excerpt weighted towards active compounds, which were near 9.2% of everything screened. The call rests on the fitted dose curve; in most records, active means well fitted curve in the direction sought with a large enough effect; inconclusive means small, poorly fitted or top-dose-only effect, or another doubt; inactive means no such curve, though single readings can be large; an effect the other way counts as inactive or inconclusive. Potency means the concentration at half of the fitted maximal effect.

SMILES	ELG1 genotoxic	SMN2 splice up	ELG1 repair inh	NPC1 prom act	Rab9 prom act	FLuc modulator
O=C(CN1CCOCC1)NCCNC(=O)CN1CCOCC1	-1%	13µM*	4%	-2%	-2%	-1%
CCC(=O)NNc1ncnc2c1cnn2-c1ccc(C)c(Cl)c1	·	·	·	·	·	21µM*
Fc1ccc(-c2nnn(Cc3nc4ccccc4s3)n2)cc1	?	3%	?	0%	6%	?
O=C(CSCc1cnn(-c2ccccc2)c1-n1cccc1)NCc1ccccc1F	·	·	·	·	·	-13%
O=C1CCC(C(=O)N2CCCC(C(=O)c3ccc4c5c(cccc35)CC4)C2)=NN1 (centres undefined)	-5%	·	?	-4%	-7%	-15%
CCOC(=O)CCCCCC(=O)Nc1ccc2c(c1)CC(=O)N([C@H](C)CO)C[C@@H](C)[C@H](CN(C)Cc1ccc3c(c1)OCO3)O2	-1%	·	5%	·	·	·
Cc1cccc(CCNC(=O)c2ccc3c(c2)nc2n3CCCCC2)c1	·	·	·	·	·	4.8µM*
Nc1n[nH]c(N)c1N=Nc1ccc2c(c1)OCO2	5%	21%	29%	?	?	12µM*
Cc1ccc(NCC(=O)Nc2cccc(F)c2)cc1S(=O)(=O)N1CCCCCC1	-3%	·	14%	-8%	-7%	4%
CN1C(=O)NC(c2ccc(C(F)(F)F)cc2)C2=C1CC(C)(C)CC2=O (centres undefined)	4%	·	?	0%	-4%	-1%
Cc1ccc(NC(=O)NCc2ccccn2)cc1	?	-3%	?	13%	7%	-16%
Cc1ccc(/C=C/C(=O)c2ccc(N3CCOCC3)cc2)s1	9%	22µM*	?	?	?	0.34µM*
COC(=O)C(CO)Nc1ncnc2onc(-c3ccc(F)cc3)c12 (centres undefined)	1%	·	2%	-3%	-2%	0%
CCCCN(C)CCCNC(=O)C1CCN(c2nc3ccc(CC)cc3s2)CC1	·	-8%	·	·	·	15µM*
COc1cccc(C2CC(=O)N(c3ccc(F)cc3)C3=C2C(=O)OC3)c1OC (centres undefined)	·	14%	·	·	·	2%
CCN(CC)C(=O)c1cccc(NC(=O)c2cc(C3CC3)nc3c2cnn3C(C)C)c1	-8%	·	?	1%	0%	4%
Cc1nc2nc(-c3ccc(Cl)cc3)[nH]n2c(=O)c1Cc1ccccc1	?	?	?	?	27%	3µM*
Cn1cnc2cc(NCc3ccc(Cl)cc3)ccc21	?	·	?	2.5µM*	0.89µM*	17µM*
COc1cccc(C(=O)O/N=C(\N)c2ccc(C)cc2)c1	?	·	?	3.2µM*	26%	1.9µM*
Cc1ccc(-c2nn(-c3ccccc3)cc2C(=O)N2CCN(c3ccccn3)CC2)cc1	-6%	3%	?	-6%	7%	15µM*
COc1ccc(CC(=O)Nc2ccc(-c3ccc4nnc(C)n4n3)cc2)cc1OC	21µM*	18µM*	?	-11%	-19%	0%
CCCCCCSc1ccc(-c2nc3ccccn3c2NCCCC)cc1	1%	·	9%	-1%	1%	?
CC(=O)Cc1nsc(NC(=O)c2ccc(-c3ccc(F)cc3)o2)n1	1%	2%	21%	-2%	16%	6µM*
O=c1[nH]nc(-c2ccc(F)cc2)cc1-c1ccccc1	6%	·	0%	2%	1%	1%
O=c1c2c3c(sc2nnn1Cc1ccc(F)cc1)CCCC3	·	·	·	·	·	0%
SMILES	ELG1 genotoxic	SMN2 splice up	ELG1 repair inh	NPC1 prom act	Rab9 prom act	FLuc modulator
Cn1nc(N)nc1N1CCN(c2ccc(F)cc2)CC1	4%	-4%	-6%	-2%	1%	2%
O=C(OCc1cc(Cl)ccc1OC(F)F)c1cc(S(=O)(=O)O)ccc1O	1%	-8%	1%	2%	-3%	-1%
Cc1cccc(NC(=O)Nc2ccc(F)cc2)n1	12%	-4%	?	?	?	8.5µM*
COc1cccc(-n2c(=O)c3c4c(sc3n(Cc3ccc(C)cc3)c2=O)CCCC4)c1	·	-6%	·	·	·	-3%
CCCC(=O)c1ccc(N2CCCCCC2)c(F)c1	?	26%	?	3.2µM*	3.5µM*	8.5µM*
COc1cccc(OCC(=O)NCC2CCCO2)c1 (centres undefined)	0%	·	12%	·	·	·
COc1cccc(CC(NC(C)=O)C(=O)NC2CCN(c3c(Cc4ccccc4)c(C)nc4ncnn34)CC2)c1 (centres undefined)	0%	-4%	?	2%	0%	0%
CCCc1[nH]n(-c2nc3ccccc3s2)c(=O)c1C=NCCN1CCOCC1	?	41%	?	18%	16%	17µM*
CCOC(=O)c1sc(=NC(=O)c2ccc(F)cc2)n(C)c1C	?	·	?	4%	23%	0.67µM*
O=C(Nc1cccc(C(=O)NC2CC2)c1)c1ccc(Cl)c(S(=O)(=O)N2CCOCC2)c1	-4%	·	13µM*	0%	1%	-12%
Nc1ccc(-c2cc(N)n(-c3ccccc3)n2)cc1	9%	?	12%	0%	?	?
COc1ccc(S(=O)(=O)N2CCOC2CNC(=O)C(=O)NCc2cccnc2)cc1C (centres undefined)	1%	·	-1%	?	-3%	-2%
Cc1[nH]c2ccccc2c1C(=O)CSC(=S)N1CCOCC1	10%	·	?	21%	?	21µM*
COc1ccc(/C=N/NC(=O)c2[nH]c(C)c(C(=O)N/N=C/c3ccc(OC)cc3)c2C)cc1	-8%	-23%	21µM*	-4%	-3%	?
CCC(=O)Nc1cccc(-c2cnc3ccccc3n2)c1	?	19%	?	?	?	19µM*
COc1ccccc1Oc1coc2cc(OCC(N)=O)ccc2c1=O	0%	·	2%	1%	1%	0%
O=C(Nc1ncccn1)c1ccc(C(F)(F)F)cc1	3%	-1%	?	0%	-5%	19µM*
C=CC(C)=C[C@@]1(C)SC(=O)C(C)=C1O	·	·	·	-6%[46.1 µM]	-16%[46.1 µM]	·
N=c1oc2ccccc2cc1C(=O)Nc1cccc(F)c1	?	·	?	3.2µM*	?	0.3µM*
